The supplement of paper PMC12669032

Columns and labels:
Assay in all cases: growth AUC relative to DMSO control (median of replicates) (fraction); higher = more growth (less inhibition), active = hit call of the paper
Details in all cases: 20 µM; 24 h;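 active = AUC reduced over 20% with Padj below 0.05 in at least 2 of 3 replicates; inactive = otherwise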
Akkermansia muciniphila = test system: Akkermansia muciniphila
How it was run: (§1)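 Gut bacteria were grown singly in mGAM at 37 °C without oxygen, from OD600 0.05, alongside 20 µM compound in 1% DMSO, and OD600 was read each hour for 24 h. Area under the growth curve was normalised to the median of solvent-only wells per plate, or to row and column medians on the industrial chemical plate. The minimum OD was set to 0 beforehand, and the reported value is the median of three biological replicates grown on separate days.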

Bacteroides caccae = test system: Bacteroides caccae
How it was run: as §1

Bacteroides clarus = test system: Bacteroides clarus
How it was run: as §1

Bacteroides dorei = test system: Bacteroides dorei
How it was run: as §1

Bacteroides stercoris = test system: Bacteroides stercoris
How it was run: as §1

[1] = test system: Bacteroides thetaiotaomicron
How it was run: as §1

Bacteroides uniformis = test system: Bacteroides uniformis
How it was run: as §1

[2] = test system: Bifidobacterium longum subsp. longum
How it was run: as §1

Clostridium difficile = test system: Clostridium difficile
How it was run: as §1

Collinsella aerofaciens = test system: Collinsella aerofaciens
How it was run: as §1

Coprococcus comes = test system: Coprococcus comes
How it was run: as §1

Escherichia coli ED1a = test system: Escherichia coli ED1a
How it was run: as §1

Escherichia coli IAI1 = test system: Escherichia coli IAI1
How it was run: as §1

Eubacterium rectale = test system: Eubacterium rectale
How it was run: as §1

[3] = test system: Fusobacterium nucleatum subsp. animalis
How it was run: as §1

Lactobacillus gasseri = test system: Lactobacillus gasseri
How it was run: as §1

Lactobacillus paracasei = test system: Lactobacillus paracasei
How it was run: as §1

Odoribacter splanchnicus = test system: Odoribacter splanchnicus
How it was run: as §1

[4] = test system: Parabacteroides distasonis
How it was run: as §1

Parabacteroides merdae = test system: Parabacteroides merdae
How it was run: as §1

Measured: growth AUC

O=[N+]([O-])/N=C1\NCCN1Cc1ccc(Cl)nc1
inactive: Akkermansia muciniphila 0.979 | Bacteroides caccae 1.01 | Bacteroides clarus 1.02 | Bacteroides dorei 1.03 | Bacteroides stercoris 1.08 | [1] 0.984 | Bacteroides uniformis 1 | [2] 0.963 | Clostridium difficile 0.99 | Collinsella aerofaciens 0.98 | Coprococcus comes 0.975 | Escherichia coli ED1a 1.02 | Escherichia coli IAI1 1 | Eubacterium rectale 1.06 | [3] 1.06 | Lactobacillus gasseri 0.862 | Lactobacillus paracasei 0.951 | Odoribacter splanchnicus 1.09 | [4] 1.02 | Parabacteroides merdae 1.07

CCOP(=S)(OCC)SCS(=O)CC (stereo not given)
inactive: Akkermansia muciniphila 1.03 | Bacteroides caccae 0.99 | Bacteroides clarus 0.994 | Bacteroides dorei 1.01 | Bacteroides stercoris 1.05 | [1] 1.02 | Bacteroides uniformis 0.994 | [2] 1.03 | Clostridium difficile 0.972 | Collinsella aerofaciens 1.01 | Coprococcus comes 1.03 | Escherichia coli ED1a 0.996 | Escherichia coli IAI1 1.01 | Eubacterium rectale 0.995 | [3] 1.04 | Lactobacillus gasseri 0.95 | Lactobacillus paracasei 0.95 | Odoribacter splanchnicus 1.06 | [4] 1.09 | Parabacteroides merdae 0.998

C=CCC1=C(C)C(OC(=O)[C@@H]2[C@@H](C=C(C)C)C2(C)C)CC1=O (stereo not given in full)
inactive: Akkermansia muciniphila 1.01 | Bacteroides caccae 0.983 | Bacteroides clarus 1.02 | Bacteroides dorei 1.05 | Bacteroides stercoris 1.08 | [1] 0.96 | Bacteroides uniformis 1.01 | [2] 1 | Clostridium difficile 1.04 | Collinsella aerofaciens 1.03 | Coprococcus comes 1.03 | Escherichia coli ED1a 1.01 | Escherichia coli IAI1 0.988 | Eubacterium rectale 0.919 | [3] 1 | Lactobacillus gasseri 0.962 | Lactobacillus paracasei 0.968 | Odoribacter splanchnicus 1.07 | [4] 0.9 | Parabacteroides merdae 0.999

Clc1ccc(Cl)c(Cl)c1
inactive: Akkermansia muciniphila 1.04 | Bacteroides caccae 0.88 | Bacteroides clarus 1.04 | Bacteroides dorei 1.01 | Bacteroides stercoris 1.24 | [1] 1.02 | Bacteroides uniformis 0.953 | [2] 0.957 | Clostridium difficile 0.941 | Collinsella aerofaciens 0.969 | Coprococcus comes 0.919 | Escherichia coli ED1a 0.996 | Escherichia coli IAI1 0.974 | Eubacterium rectale 1.1 | [3] 1.11 | Lactobacillus gasseri 0.86 | Lactobacillus paracasei 0.943 | Odoribacter splanchnicus 0.983 | [4] 0.95 | Parabacteroides merdae 1.02

COP(=O)(OC)Oc1ccc([N+](=O)[O-])cc1
inactive: Akkermansia muciniphila 1.17 | Bacteroides caccae 0.989 | Bacteroides clarus 1.03 | Bacteroides dorei 1.02 | Bacteroides stercoris 1.01 | [1] 0.991 | Bacteroides uniformis 1 | [2] 1.07 | Clostridium difficile 1.04 | Collinsella aerofaciens 0.948 | Coprococcus comes 1.07 | Escherichia coli ED1a 1.03 | Escherichia coli IAI1 0.996 | Eubacterium rectale 1.17 | [3] 1.09 | Lactobacillus gasseri 0.998 | Lactobacillus paracasei 1.02 | Odoribacter splanchnicus 0.954 | [4] 0.981 | Parabacteroides merdae 1.02

CCOC(=O)CCN(Cc1ccccc1)SN(C)C(=O)O/N=C(/C)SC
inactive: Akkermansia muciniphila 0.948 | Bacteroides caccae 0.993 | Bacteroides clarus 0.979 | Bacteroides dorei 1.04 | Bacteroides stercoris 1.09 | [1] 0.991 | Bacteroides uniformis 1.09 | [2] 1.03 | Clostridium difficile 1.01 | Collinsella aerofaciens 1.02 | Coprococcus comes 0.985 | Escherichia coli ED1a 0.995 | Escherichia coli IAI1 0.988 | Eubacterium rectale 1.08 | [3] 0.837 | Lactobacillus gasseri 0.909 | Lactobacillus paracasei 1.02 | Odoribacter splanchnicus 1.08 | [4] 1.02 | Parabacteroides merdae 0.99

CC1(C)CCC(Cc2ccc(Cl)cc2)C1(O)Cn1cncn1 (stereo not given)
inactive: Akkermansia muciniphila 1.01 | Bacteroides caccae 0.874 | Bacteroides clarus 0.925 | Bacteroides dorei 0.98 | Bacteroides stercoris 1.35 | [1] 0.93 | Bacteroides uniformis 0.937 | [2] 1.03 | Clostridium difficile 0.973 | Collinsella aerofaciens 0.95 | Coprococcus comes 0.982 | Escherichia coli ED1a 0.971 | Escherichia coli IAI1 0.98 | Eubacterium rectale 0.8 | [3] 1.08 | Lactobacillus gasseri 0.976 | Lactobacillus paracasei 1.02 | Odoribacter splanchnicus 0.823 | [4] 0.927 | Parabacteroides merdae 0.918

Cc1ccc(N=CN(C)C=Nc2ccc(C)cc2C)c(C)c1
inactive: Akkermansia muciniphila 1.13 | Bacteroides caccae 1.01 | Bacteroides clarus 1.06 | Bacteroides dorei 0.983 | Bacteroides stercoris 1.05 | [1] 1.01 | Bacteroides uniformis 1.02 | [2] 1.03 | Clostridium difficile 1.04 | Collinsella aerofaciens 1.01 | Coprococcus comes 1.04 | Escherichia coli ED1a 1.01 | Escherichia coli IAI1 1.01 | Eubacterium rectale 1.06 | [3] 1.09 | Lactobacillus gasseri 0.967 | Lactobacillus paracasei 1.06 | Odoribacter splanchnicus 1.02 | [4] 0.988 | Parabacteroides merdae 1.01

CCCCCCCC(=O)Oc1c(I)cc(C#N)cc1I
inactive: Akkermansia muciniphila 1.1 | Bacteroides caccae 0.886 | Bacteroides clarus 0.864 | Bacteroides dorei 0.962 | Bacteroides stercoris 1.1 | [1] 0.951 | Bacteroides uniformis 0.88 | [2] 1.03 | Clostridium difficile 0.998 | Collinsella aerofaciens 0.989 | Coprococcus comes 0.995 | Escherichia coli ED1a 0.985 | Escherichia coli IAI1 0.896 | Eubacterium rectale 1.09 | [3] 1.16 | Lactobacillus gasseri 0.89 | Lactobacillus paracasei 1.01 | Odoribacter splanchnicus 0.91 | [4] 0.91 | Parabacteroides merdae 0.908

COP(=S)(OC)Oc1ccc(C#N)cc1
inactive: Akkermansia muciniphila 1.1 | Bacteroides caccae 1 | Bacteroides clarus 1.03 | Bacteroides dorei 1.04 | Bacteroides stercoris 1.02 | [1] 0.989 | Bacteroides uniformis 1.04 | [2] 1.01 | Clostridium difficile 1.03 | Collinsella aerofaciens 1.01 | Coprococcus comes 1.04 | Escherichia coli ED1a 1.04 | Escherichia coli IAI1 1.02 | Eubacterium rectale 1.11 | [3] 1.04 | Lactobacillus gasseri 1.03 | Lactobacillus paracasei 1 | Odoribacter splanchnicus 1.02 | [4] 1.07 | Parabacteroides merdae 1

COc1ccc(/C(=C/C(=O)N2CCOCC2)c2ccc(Cl)cc2)cc1OC
inactive: Akkermansia muciniphila 1.1 | Bacteroides caccae 0.962 | Bacteroides clarus 1 | Bacteroides dorei 0.93 | Bacteroides stercoris 1.33 | [1] 0.978 | Bacteroides uniformis 0.954 | [2] 1.04 | Clostridium difficile 0.932 | Collinsella aerofaciens 0.93 | Coprococcus comes 0.985 | Escherichia coli ED1a 1.01 | Escherichia coli IAI1 1.02 | Eubacterium rectale 1.12 | [3] 1.06 | Lactobacillus gasseri 0.961 | Lactobacillus paracasei 1.06 | Odoribacter splanchnicus 0.823 | [4] 0.993 | Parabacteroides merdae 0.993

CCOP(=O)(OCC)O/C(=C\Cl)c1ccc(Cl)cc1Cl
active: [4] 0.725
inactive: Akkermansia muciniphila 0.854 | Bacteroides caccae 0.982 | Bacteroides clarus 0.952 | Bacteroides dorei 0.983 | Bacteroides stercoris 0.956 | [1] 0.962 | Bacteroides uniformis 0.942 | [2] 0.873 | Clostridium difficile 1 | Collinsella aerofaciens 1 | Coprococcus comes 0.994 | Escherichia coli ED1a 0.984 | Escherichia coli IAI1 1.01 | Eubacterium rectale 0.899 | [3] 0.987 | Lactobacillus gasseri 1.06 | Lactobacillus paracasei 1.02 | Odoribacter splanchnicus 0.972 | Parabacteroides merdae 0.945

C[C@@H](Oc1ccc(Oc2nc3ccc(Cl)cc3o2)cc1)C(=O)O
inactive: Akkermansia muciniphila 1.03 | Bacteroides caccae 1 | Bacteroides clarus 1.01 | Bacteroides dorei 0.924 | Bacteroides stercoris 1.09 | [1] 1.01 | Bacteroides uniformis 0.929 | [2] 1.16 | Clostridium difficile 0.905 | Collinsella aerofaciens 0.961 | Coprococcus comes 1.04 | Escherichia coli ED1a 1.01 | Escherichia coli IAI1 1.02 | Eubacterium rectale 1.07 | [3] 1.01 | Lactobacillus gasseri 0.968 | Lactobacillus paracasei 0.983 | Odoribacter splanchnicus 1.09 | [4] 1.03 | Parabacteroides merdae 1.03

CC(C)N(C(=O)COc1nnc(C(F)(F)F)s1)c1ccc(F)cc1
active: Akkermansia muciniphila 0.411
inactive: Bacteroides caccae 1.05 | Bacteroides clarus 1.02 | Bacteroides dorei 0.996 | Bacteroides stercoris 0.973 | [1] 0.952 | Bacteroides uniformis 0.907 | [2] 1.03 | Clostridium difficile 0.955 | Collinsella aerofaciens 1.01 | Coprococcus comes 0.988 | Escherichia coli ED1a 1.03 | Escherichia coli IAI1 1.01 | Eubacterium rectale 1.1 | [3] 1.05 | Lactobacillus gasseri 1.04 | Lactobacillus paracasei 1.02 | Odoribacter splanchnicus 1 | [4] 0.937 | Parabacteroides merdae 0.986

ClC1=C(Cl)C2(Cl)[C@H]3[C@H]4O[C@H]4[C@H](Cl)[C@H]3C1(Cl)C2(Cl)Cl (single isomer, unassigned; isomer a)
inactive: Akkermansia muciniphila 1.05 | Bacteroides caccae 0.99 | Bacteroides clarus 0.989 | Bacteroides dorei 1 | Bacteroides stercoris 0.778 | [1] 1.02 | Bacteroides uniformis 0.991 | [2] 1.07 | Clostridium difficile 0.998 | Collinsella aerofaciens 0.949 | Coprococcus comes 0.941 | Escherichia coli ED1a 0.982 | Escherichia coli IAI1 0.971 | Eubacterium rectale 1.05 | [3] 1.08 | Lactobacillus gasseri 0.96 | Lactobacillus paracasei 0.991 | Odoribacter splanchnicus 1.08 | [4] 1.02 | Parabacteroides merdae 0.98

CNC(=O)Oc1ccccc1OC(CCl)OC (stereo not given)
inactive: Akkermansia muciniphila 1.17 | Bacteroides caccae 0.941 | Bacteroides clarus 1.06 | Bacteroides dorei 0.955 | Bacteroides stercoris 1.23 | [1] 1.02 | Bacteroides uniformis 0.982 | [2] 1.02 | Clostridium difficile 1.03 | Collinsella aerofaciens 1.07 | Coprococcus comes 1.01 | Escherichia coli ED1a 1.02 | Escherichia coli IAI1 1.02 | Eubacterium rectale 1.16 | [3] 1.19 | Lactobacillus gasseri 1.04 | Lactobacillus paracasei 1.04 | Odoribacter splanchnicus 1.05 | [4] 0.988 | Parabacteroides merdae 1.06
